This is part of a sample that, as a whole, favours compounds with a hit. Of some 83,000 tested, about 20% had one in any assay.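 How to read the values: 0–100, growth inhibition (40 = 60% inhibited); 0, no net growth; -100 to 0, cell death (-40 = 40% of starting cells died; -100 = all dead).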 The source made the active and inactive calls. The calls were made as follows: active = growth percent below 10; inactive = the rest.
How the values were obtained:
Experiment in all cases: NCI-60 one-dose screen, 48 h (100 = growth as untreated, 0 = no growth, -100 = all killed)
NCI-H226 lung = details: 10 µM unless noted
MALME-3M melanoma = details: 10 µM unless noted
RXF 393 renal = details: 10 µM unless noted
SF-295 CNS = details: 10 µM unless noted
UACC-257 melanoma = details: 10 µM unless noted
M14 melanoma = details: 10 µM unless noted
PC-3 prostate = details: 10 µM unless noted
SK-MEL-5 melanoma = details: 10 µM unless noted
LOX IMVI melanoma = details: 10 µM unless noted
CAKI-1 renal = details: 10 µM unless noted
A498 renal = details: 10 µM unless noted
CCRF-CEM leukemia = details: 10 µM unless noted
MOLT-4 leukemia = details: 10 µM
RPMI-8226 leukemia = details: 10 µM unless noted
OVCAR-8 ovarian = details: 10 µM unless noted
OVCAR-3 ovarian = details: 10 µM unless noted
HS 578T breast = details: 10 µM unless noted
BT-549 breast = details: 10 µM
HCT-116 colon = details: 10 µM unless noted
HCC-2998 colon = details: 10 µM unless noted

Measured: growth

C/C(=N/OC(=O)N(C)C)c1ccc(Cl)cc1Cl
inactive: NCI-H226 lung 104% | MALME-3M melanoma 97.6% | RXF 393 renal 112% | SF-295 CNS 98.6% | UACC-257 melanoma 101% | M14 melanoma 106% | PC-3 prostate 118% | SK-MEL-5 melanoma 103% | LOX IMVI melanoma 97.8% | CAKI-1 renal 96.6% | A498 renal 90.9% | CCRF-CEM leukemia 94.1% | MOLT-4 leukemia 90% | RPMI-8226 leukemia 103% | OVCAR-8 ovarian 106% | OVCAR-3 ovarian 99.5% | HS 578T breast 107% | BT-549 breast 97% | HCT-116 colon 99.1% | HCC-2998 colon 102%

CC(C)Nc1ccc(Nc2ccccc2)cc1
active: PC-3 prostate 9.1% | OVCAR-3 ovarian 7.43% | HCT-116 colon 9.97%
inactive: NCI-H226 lung 51.1% | MALME-3M melanoma 43% | RXF 393 renal 55.5% | SF-295 CNS 12.5% | UACC-257 melanoma 47.5% | M14 melanoma 47.7% | SK-MEL-5 melanoma 57.9% | LOX IMVI melanoma 14.5% | CAKI-1 renal 41.6% | A498 renal 65.9% | CCRF-CEM leukemia 38.3% | MOLT-4 leukemia 43.6% | RPMI-8226 leukemia 11.5% | OVCAR-8 ovarian 28.1% | HS 578T breast 17.9% | BT-549 breast 22.8% | HCC-2998 colon 49.6%

OC1(c2ccc(Cl)cc2Cl)c2ccccc2C2=NCCN21 (stereo not given)
inactive: NCI-H226 lung 71.3% | MALME-3M melanoma 100% | SF-295 CNS 95.3% | UACC-257 melanoma 86.2% | M14 melanoma 102% | PC-3 prostate 79% | SK-MEL-5 melanoma 83% | LOX IMVI melanoma 90.7% | A498 renal 94.4% | CCRF-CEM leukemia 90.5% | MOLT-4 leukemia 78.9% | RPMI-8226 leukemia 82.3% | OVCAR-8 ovarian 102% | OVCAR-3 ovarian 85.6% | HS 578T breast 77.7% | BT-549 breast 93.5% | HCT-116 colon 78.8% | HCC-2998 colon 75.3%
active: RXF 393 renal -13% | CAKI-1 renal -21.8%

— PubChem BioAssay (NCI)
